The results in this text go back to PubChem BioAssay (NCATS).

Several values for one entry are separate records, joined by “and”; a condition that tells them apart may be missing. Identical values can stand only once. Activity calls are given as the source filed them. The call rests on the fitted dose curve.

This assay can be described thus: qHTS drug screen for cell cycle checkpoint inhibitors in PARPi-resistant BRCA-mutant ovarian cancer cell lines. (AID 1963452). The note with it: PEO1/OlaR viability, CellTiter-Glo luminescence, 96 h; for Z-AUC: stronger effect = lower value. The gist of the method: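 PEO1, PEO4 and PEO1/OlaR ovarian cancer cells, 600 per well, exposed 96 h at 37C to a dilution series. Viability read by CellTiter-Glo luminescence, normalized to DMSO and empty wells; activity summarized as Z-AUC.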

Where [1] appears, read: measured here: PEO1 parental Z-AUC.
Potency means the concentration at half of the fitted maximal effect.

In the case of `FC(F)(F)c1ccc(CNc2ccc(Cc3c[nH]c4ncc(Cl)cc34)cn2)cn1`, the Z-AUC is 1.12 (inactive). Moreover, under setting [1], the Z-AUC worked out at 1.06. Moreover, the Z-AUC (measured here: PEO4 Z-AUC) worked out at 1.21.
Consider `Cc1nc(-c2cn3c(n2)-c2ccc(-c4cnn(C(C)(C)C(N)=O)c4)cc2OCC3)n(C(C)C)n1`, for which the Z-AUC was -1.26 (inactive). Under setting [1], the Z-AUC is -0.764. Further, where the note is “measured here: PEO4 Z-AUC”, the Z-AUC was -0.716.
Regarding `COc1ccc(-n2c(SCCCN3C(=O)c4cccc5cccc(c45)C3=O)nnc2-c2ccncc2)cc1`, the Z-AUC was 0.836 (inactive). The Z-AUC under setting [1] was 0.296. Further, under “measured here: PEO4 Z-AUC”, the Z-AUC stood at 0.916.
Turning to `CCCOc1ccc(CCc2nc3cc(-c4c(C)noc4C)ccc3n2CCN2CCOCC2)cc1`, the Z-AUC was -0.591 (inactive). Moreover, the Z-AUC under setting [1] was -0.719. The Z-AUC (measured here: PEO4 Z-AUC) is -0.728.
For `CCCC1(CCC)CCC2(CCN(CCCN(CC)CC)C2)CC1`, the Potency was 3.89 µM (active). The Z-AUC under setting [1] is -2.03. The Z-AUC (measured here: PEO4 Z-AUC) was -1.83.
In the case of `COc1cc2ncnc(Nc3ccc(O)c(Br)c3)c2cc1OC`, the Z-AUC was -0.393 (inactive). The Z-AUC under setting [1] was determined as 0.024. Further, the Z-AUC (measured here: PEO4 Z-AUC) is -0.318.
Consider `COC(C)(C)CCn1nc(Nc2c(C)cccc2C)c2cnc(Nc3ccc(OCCN4CCCC4)c(F)c3)nc21`, for which the Z-AUC was -0.962 (inactive). Moreover, under setting [1], the Z-AUC was -0.494. For the same compound, the Z-AUC (measured here: PEO4 Z-AUC) amounted to 0.564.
Consider `CCC[C@H](N[C@H]1CCc2cc(F)cc(F)c2C1)C(=O)Nc1cn(C(C)(C)CNCC(C)(C)C)cn1`, for which the Z-AUC is -0.27 (inactive). Under setting [1], the Z-AUC stood at 0.0318. Also, the Z-AUC (measured here: PEO4 Z-AUC) was -0.108.
On to `COc1ccc(-c2c(C)nn3c(NCCN4CCOCC4)cc(C)nc23)cc1OC`, for which the Z-AUC was 0.717 (inactive). In addition, the Z-AUC under setting [1] was 0.787. Under “measured here: PEO4 Z-AUC”, the Z-AUC is 0.395.
As for `Cc1[nH]c2ccc(F)cc2c1-c1nc2c3cccnc3c3ncccc3c2[nH]1`, the Z-AUC was -1.49 (inactive). Also, the Z-AUC under setting [1] is -0.715. Also, the Z-AUC (measured here: PEO4 Z-AUC) was -1.31.
For `Cc1cn(CCN2CCN(c3ccccc3-c3cc(C#N)cc(C(=O)NCCCN4CCCC4)c3)CC2)c2ccccc12` the same measures were -0.259 (inactive), -0.4 and -0.379.
As for `COC(=O)N1CC2(CC2)C[C@H](C(=O)NO)[C@H]1C(=O)N1CCN(c2ccccc2)CC1`, the Z-AUC was -0.244 (inactive). Under setting [1], the Z-AUC was -0.0786. Besides, the Z-AUC (measured here: PEO4 Z-AUC) was 0.341.
As for `CN(C)N(C)C(=O)[C@@]1(Cc2ccccc2)CCCN(C(=O)[C@@H](Cc2c[nH]c3ccccc23)NC(=O)C(C)(C)N)C1`, the Z-AUC was -0.303 (inactive). In addition, under setting [1], the Z-AUC is -0.129. Further, the Z-AUC (measured here: PEO4 Z-AUC) was found to be 0.0758.
As for `COc1cc2c(cc1OC(C)C)[C@H](c1ccc(Cl)cc1)N(c1ccc(N(C)CC3CCC(N4CCN(C)C(=O)C4)CC3)cc1)C(=O)C2` (some centres undefined), the Z-AUC is 0.694 (inactive). For the same compound, the Z-AUC under setting [1] stood at 0.366. Besides, the Z-AUC (measured here: PEO4 Z-AUC) is 0.545.
For `CCCC(CCC)C(=O)Nc1ccn([C@@H]2O[C@H](CO)[C@@H](O)C2(F)F)c(=O)n1` the same measures were -1.13 (inactive), -1.5 and -0.847.
For `CC(C)NC(=O)COc1cccc(-c2nc(Nc3ccc4[nH]ncc4c3)c3ccccc3n2)c1`, the Potency was 4.36 µM (active). In addition, under setting [1], the Z-AUC is -1.21. Besides, the Z-AUC (measured here: PEO4 Z-AUC) is -1.12.
Turning to `OC(c1ccc(-c2ccc(CN3CCN(Cc4ccncc4)CC3)cc2)c(F)c1)(C(F)(F)F)C(F)(F)F`, the Z-AUC was -1.4 (inactive). The Z-AUC under setting [1] was -0.566. Further, the Z-AUC (measured here: PEO4 Z-AUC) was -0.000497.
With `Cc1nc2ccc(-n3ncc(C(=O)c4cc5ccccc5[nH]4)c3N)cc2[nH]1`, the Z-AUC is -0.798 (inactive). Moreover, the Z-AUC under setting [1] is -1.1. For the setting “measured here: PEO4 Z-AUC”, the Z-AUC was -0.294.
`NC(=O)c1cnc(N[C@@H]2CCCC[C@@H]2N)nc1Nc1cccc(-n2nccn2)c1`: the Z-AUC is 0.565 (inactive). Further, the Z-AUC under setting [1] was -0.0999. Besides, the Z-AUC (measured here: PEO4 Z-AUC) came to 0.242.
As for `COc1cccc(-c2cc(F)ccc2C2Cc3nc(N)nc(C)c3C(=O)N2)n1` (centres undefined), the Z-AUC was -1.35 (inactive). The Z-AUC under setting [1] is -1.35. In addition, the Z-AUC (measured here: PEO4 Z-AUC) is -0.552.
For the compound `Cc1nc(NC(=O)N2CCC[C@H]2C(N)=O)sc1-c1ccnc(C(C)(C)C(F)(F)F)c1`, the Z-AUC is -0.211 (inactive) and -0.86 (inactive). The Z-AUC under setting [1] is -0.228 and -0.204. The Z-AUC (measured here: PEO4 Z-AUC) was -0.403 and -0.389.
Take `CCOC(=O)[C@@]1(CCCCCCOc2ccc(Cl)cc2)CO1`: the Z-AUC is 1.19 (inactive). Besides, the Z-AUC under setting [1] was found to be 1.19. Further, for the setting “measured here: PEO4 Z-AUC”, the Z-AUC came out at 1.21.
In the case of `CC[C@@H](C)Nc1cc(C(=O)NC2CC3CCC(C2)N3c2ccc(C(=O)C3CC3)cn2)c(C)cc1C(N)=O` (some centres undefined), the Z-AUC is -1.08 (inactive). Under setting [1], the Z-AUC is -1.13. Also, the Z-AUC (measured here: PEO4 Z-AUC) was -0.342.
`CCn1nc(C2CCN(C(=O)CCO)CC2)nc1-c1cnc(N)c(-c2nnc(C(C)(C)C)o2)n1`: the Z-AUC is 0.285 (inactive). Further, the Z-AUC under setting [1] is 0.385. The Z-AUC (measured here: PEO4 Z-AUC) came out at 0.568.
Take `CCCc1cc(C)[nH]c(=O)c1CNC(=O)c1cc(-c2ccc(N3CCN(C(C)C)CC3)nc2)cc2c1cnn2C(C)C`: the Z-AUC is 0.233 (inactive). Further, the Z-AUC under setting [1] was 0.123. The Z-AUC (measured here: PEO4 Z-AUC) was found to be 0.0189.
Consider `CN1CCN(c2ccc(-c3cccc(CN4CCOCC4)c3)cc2NC(=O)c2c[nH]c(=O)cc2C(F)(F)F)CC1`, for which the Z-AUC was 0.777 (inactive). The Z-AUC under setting [1] was 0.269. The Z-AUC (measured here: PEO4 Z-AUC) was 0.524.
For `Cc1c(F)ccc(C(=O)Nc2cc([N+](=O)[O-])ccc2N2CCN(C)CC2)c1Cl`, the Z-AUC is 0.532 (inactive). Further, the Z-AUC under setting [1] was found to be 0.409. Further, the Z-AUC (measured here: PEO4 Z-AUC) is -0.0381.
On to `Cc1c(NC(=O)c2cc3c(s2)CCCC3)cccc1-c1cn(C)c(=O)c(Nc2ccc(C3C(=O)N(C)CCN3C)cc2)n1` (centres undefined), for which the Z-AUC was 1.18 (inactive). The Z-AUC under setting [1] came out at 0.426. Where the note is “measured here: PEO4 Z-AUC”, the Z-AUC came to 0.277.
